SMILES strings stand for the structures. Screen size: about 120,000 compounds; about 5,300 (4.4%) were called active. Another 22% or so got no clear call; they are omitted. The sample as a whole holds a higher share of actives than the screen did. Unmarked numbers belong to inactive results. The call rests on the fitted dose curve; in most records, active means well fitted inhibition curve with a large enough effect; inconclusive means small, poorly fitted or top-dose-only effect; inactive means no such curve, though single readings can be large or run the other way.
Potency means the concentration at half of the fitted maximal effect.

The experiment is described as follows: qHTS Primary assay for Inhibitors of Plasmodium falciparum Dd2 growth in vitro. Further: nearly all actives have a fitted effect of over 65% in size.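 On activity, negative = inhibition: plate controls were DMSO vehicle for no effect and reference drug for full effect.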 The following applies: P. falciparum Dd2 growth, SYBR Green, 72 h; series mostly up to 28.9 µM; activity, negative = inhibition: at the top concentration. The source says:
Malaria, a parasitic disease spread to humans through the bite of a Plasmodium infected Anopheles mosquito, continues to be a global health burden affecting millions of people, with an estimated 228 million cases and 405,000 deaths in 2018. Concerns about safety and limitations of current antimalarial treatments strongly emphasize the need to develop new therapeutic options. The scarce number of chemotypes and validated drug targets with efficacy against the liver stage, have hindered development of new antimalarials. To address this, a chemoprophylactic drug discovery effort was conducted through a combined phenotypic high-throughput asexual blood stage and liver stage screen, providing a robust foundation to identify liver-stage active lead chemotypes. Compounds were initially screened against Plasmodium falciparum Dd2 strain parasites using a in vitro SYBRGreen-1 based 72 hr proliferation assay to identify novel chemotypes to advance to liver stage assays. NIH/NCATS Early Translation Branch Assay Submitter (PI): Anton Simeonov Ph.D.
Malaria-vivax Assay Protocol: PROTOCOL TABLE (as described by Inglese et al., 2007) SEQUENCE No. (e.g., 1, 2, 3, etc.); […] (e.g., Cells, Incubation, Reagent, etc.); VALUE; DESCRIPTION SEQUENCE, Parameter, Description 1; Reagent; 3 uL complete malaria growth medium, 1536 TC treated Black clear bottom plate 2; Controls; 23 nL positive control artesunate (300 nM final) to column 1; Neutral control DMSO to columns 2-4 3; Compound; 23 nL of compounds in dose response concentration (29 uM to 0.5 nM final) 4; Reagent; 5 uL malaria infected red blood cells (2.5% hematocrit final, 0.3% parasitemia 5; Time; 72 hours at 37C (5% O2, 5% CO2, 90% N2; 95% Rh) 6; Reagent; 2 uL lysis buffer/SYBRGreen-1, 25 sec shake immediately following dispense 7; Time; ~16 hours at 37C (5% O2, 5% CO2, 90% N2; 95% Rh) 8; Detector; EnVision (PerkinElmer) bottom read at 485/14nm excitation and 535/25 nm emission NOTES (numbers refer to sequence above): 1; Complete Malaria Growth Media: 1X RPMI-1640 w/L-glutamine, 5.5g/L Albumax II, 367 uM Hypoxanthine, 25 mM HEPES, 0.25% Sodium Bicarbonate, 35 uM Gentamicin sulfate 2; Controls were added using the Kalypsis Pintool (Wako USA) equipped with 1536 pinhead 3; Compounds were added in a 7-point, titration with a high final concentration of 29 uM by Pintool from seven inter-plate titrations of library plates and two DMSO control plates at the beginning and end (see Yasgar et al., 2008). 4; Red blood cells infected with Plasmodium falciparum Dd2 parasites were used. 6; Lysis buffer: 20 mM Tris-HCl, 10 mM EDTA, 0.16% Saponin, 1.6% Triton-X, 10X SYBR Green. REFERENCE: Inglese J, Shamu CE, Guy RK. 2007. Reporting data from high-throughput screening of small-molecule libraries. Nat Chem Biol. doi:10.1038/nchembio0807-438 Yasgar A, Shinn P, Jadhav A, Auld D, Michael S, Zheng W, Austin CP, Inglese J, Simeonov A. 2008. Compound Management for Quantitative High-Throughput Screening. J Lab Autom 13:79-89. doi:10.1016/j.jala.2007.12.004
For orientation: Quantitative high-throughput screening tests each substance at several concentrations.
For `COc1ccc(C(=O)N2c3ccccc3CC2c2nc(C(C)C)no2)c(OC)c1` (stereo not drawn), the “activity, negative = inhibition” value is 4.25% [at 5.79 µM].

As for `COc1cccc(NC(=O)Nc2ccc3c(c2)N(C)C(=O)c2ccccc2S3)c1`, the Potency is 12.6 µM (active).

For `Cn1cc(CNC(=O)C[C@@H]2C[C@H]3O[C@H](CNC4CCCC4)[C@@H](O)[C@H]3O2)cn1`, the “outcome” value was “inactive [at 44.1 µM]”.

As to `O=C(NCCc1ccccn1)C1CCCN(c2nc(-c3ccccc3)nc3c2CCC3)C1` (stereo not drawn), the “activity, negative = inhibition” value was -1.6%.

As to `CS(=O)(=O)c1cnc(NCCc2cnc[nH]2)nc1C1CCCNC1` (stereo not drawn), the “activity, negative = inhibition” value was -2.1%.

As for `C=CCN(C)C[C@H]1CN2CC[C@H]1C[C@@H]2CNC(=O)Nc1cccc(SC)c1`, the “activity, negative = inhibition” value is -1.33% [at 44.1 µM].

For `CCN(CC)CCCNC(=O)c1cn(C)c2ccc(S(=O)(=O)N(C)C3CCCCC3)cc2c1=O`, the “activity, negative = inhibition” value is 62%.

Turning to `Cc1ccc(Nc2nc3ccccc3nc2-n2nc(C)cc2C)c(Cl)c1`, the “activity, negative = inhibition” value is 34.1%.

With `CC(C)c1ccc(NC(=O)Cn2c3ncccc3c(=O)n2-c2ccccc2)cc1`, the “activity, negative = inhibition” value is 2.68%.

Regarding `CC(C)OCC(=O)N1CCN(c2nc(-c3ccccc3)nc3c2CCC3)CC1`, the Potency is 12.6 µM (active).

Take `C[C@H](O)c1onc(-c2ccc(F)cc2)c1C(=O)N1CCC1`: the activity, negative = inhibition is -2.21% [at 44.1 µM].

As for `Cc1ccc(CSc2oc(-c3cccs3)nc2S(=O)(=O)c2ccc(C)cc2)cc1`, the “activity, negative = inhibition” value was 8.49%.

On to `COc1ccc(N2CC(C(=O)N3CCSCC3)CC2=O)cc1Cl` (stereo not drawn), for which the “activity, negative = inhibition” value is -6.82%.

In the case of `CNC(=O)[C@@H]1CN(C(=O)c2ccc3ccccc3n2)C[C@H]1COC`, the “activity, negative = inhibition” value was 0.257%.

Take `COCCN1C(=O)[C@H]2CN(Cc3ccsc3)C[C@H]2C1=O`: the “activity, negative = inhibition” value is 16.4%.

In the case of `Cn1ccnc1C(=O)N1CCC2(CC1)CN(c1ncccn1)CC2CO` (stereo not drawn), the “activity, negative = inhibition” value was -6.56%.

For the compound `COc1ccc(/C=C/c2nc(C#N)c(NCc3ccc(F)cc3)o2)cc1OC`, the “outcome” value was “inactive; activator; fitted 1.9953 uM”.

For `Cn1nc(-c2ccc(F)cc2)cc1[C@H]1CN2CC[C@H]1C[C@@H]2CNCc1ccccn1`, the Potency is 2.82 µM (active).

Regarding `Cn1c(C(=O)Nc2cccc(C(F)(F)F)c2)cc2c(=O)n3ccccc3nc21`, the “activity, negative = inhibition” value is -9.41%.

For the compound `N#Cc1nc(/C=C/c2ccc(F)cc2)oc1NCc1ccc(F)cc1`, the “activity, negative = inhibition” value was -2.83%.

Turning to `COc1ccc(S(=O)(=O)N2CCN(c3ccc(F)cc3)CC2)cc1-c1noc(C)n1`, the “activity, negative = inhibition” value is -4.06%.

For `CCOC(=O)c1c(NC(=O)c2ccc(S(=O)(=O)N(CC)CC)cc2)sc2c1CCCCC2`, the compound was called inactive.

On to `CCCN(CC1CCOC1)S(=O)(=O)c1ccc2c(c1)CCCC2` (stereo not drawn), for which the “activity, negative = inhibition” value was 7.48% [at 5.79 µM].

In the case of `CN1CC2(CCN(C(=O)c3cccn3C)CC2)CC1C(=O)N1CCOCC1` (stereo not drawn), the “activity, negative = inhibition” value was 2.81%.

With `C[C@H](C(=O)N1Cc2ccccc2CC2(CCN(Cc3ccncc3)CC2)C1)c1ccccc1`, the Potency was 11.2 µM (active).

Regarding `CC(=O)Nc1cccc(-c2nnc3n2CCCC3)c1`, the “activity, negative = inhibition” value was -23.7%.

On to `COC[C@H]1CCCN1Cc1nc(C2(O)CCN(CC3CCCCC3)CC2)cs1`, for which the Potency is 10 µM (active).

Consider `CC(=O)N1Cc2ccccc2CC2(CCCN(Cc3ccncc3)C2)C1` (stereo not drawn), for which the “activity, negative = inhibition” value is -19.2%.

Regarding `COc1ccc(N2C(=O)CSC23CCN(C(=O)c2ccc(C)cc2)CC3)cc1`, the outcome was inactive.

As for `CN1CCCN(C(=O)c2ccccc2OC(F)(F)F)c2ccccc21`, the “activity, negative = inhibition” value was -8.3%.

For `COc1cccc(C(=O)N2CCCN(C(=O)C3CC3)c3ccccc32)c1OC`, the “activity, negative = inhibition” value is 0.674%.

As to `Cc1cn2nc(C(=O)N3CCC(NC(=O)CCc4ccccc4)CC3)cc2c(=O)[nH]1`, the Potency was 14.1 µM (active).

As to `CCOc1ccc(C(=O)N2CCCC(c3noc(COC)n3)C2)cc1` (stereo not drawn), the “activity, negative = inhibition” value is 57%.

With `Cc1nn(-c2ccc(C(C)C)cc2)c(C)c1[C@@H]1C=C[C@@H](NC(=S)NCC(C)C)C1`, the Potency was 12.6 µM (active).

As to `COCc1nc(C2CCCN(C(=O)c3ccccn3)C2)no1` (stereo not drawn), the “activity, negative = inhibition” value is 63.7%.

As to `COc1ccc(N2C(=O)C3(CCCCC3)C2C(=O)NCCc2ccncc2)cc1` (stereo not drawn), the “activity, negative = inhibition” value is 9.99%.

With `COCCn1nnnc1C1CC2(CCOCC2)C(=O)N1Cc1ccc(SC)cc1` (stereo not drawn), the “activity, negative = inhibition” value is 25.7%.

`COCCNC(=O)CCc1cc2ccc(C)cc2[nH]c1=O`: the “activity, negative = inhibition” value was 16%.

As to `COc1ccc(N2CCN(C(=O)COc3ccc(NC(C)=O)cn3)CC2)cc1`, the “activity, negative = inhibition” value was -22.7%.

For the compound `COC[C@H]1CCCN1Cc1nc(C2(O)CCN(C(=O)C3CCOCC3)CC2)cs1`, the compound was called inactive.

Regarding `COc1ccc(-n2nc(C)c([C@@H]3C=C[C@@H](NC(=O)Nc4ccccc4)C3)c2C)cc1`, the Potency is 10 µM (active).

Consider `CN(C)C[C@@H]1CN(S(C)(=O)=O)C[C@H]1NC(=O)c1ccc2ncccc2c1`, for which the “activity, negative = inhibition” value is 4.36%.

In the case of `CCNC(=O)N1CCCC1c1noc(CCC(=O)NCCc2nc3ccccc3[nH]2)n1` (stereo not drawn), the “outcome” value is “inactive; activator; fitted 3.9811 uM”.

In the case of `COC(=O)c1cc(NC(=O)CCS(=O)(=O)c2cc(Br)cc3c2N(C(=O)C2CC2)CC3)cc(C(=O)OC)c1`, the “activity, negative = inhibition” value was 9.63%.

Regarding `Cc1cccc(Nc2cc(C)nc(-n3nc(C)cc3C)n2)c1`, the Potency is 5.62 µM (active).

For `CC(=O)N1Cc2ccccc2CC2(CCN(Cc3ccc(O)cc3)CC2)C1`, the “activity, negative = inhibition” value was -15.7%.

In the case of `O=C1[C@H]2CN(Cc3ccccc3F)C[C@H]2C(=O)N1CCN1CCc2ccccc2C1`, the Potency is 5.01 µM (active).

As to `Cc1cc(OC2CN([S+](=O)([O-])c3ccccc3)C2)ccc1F`, the “activity, negative = inhibition” value is -9.59% [at 44.1 µM].

(Values after PubChem BioAssay AID1347417 (National Center for Advancing Translational Sciences (NCATS), 2020).)
